PubChem BioAssay AID504910 (Southern Research Specialized Biocontainment Screening …, 2011)
Results with a measured potency or affinity are listed apart. Calls of active or inactive are those of the source. How the calls were made is not given here.

Test: HepG2 cell cytotoxicity, cytotoxicity control, set 4 (AID 504910)

Row | SMILES | outcome
1 | CO[C@H]1/C=C/O[C@@]2(C)Oc3c(C)c(O)c4c(O)c(c(C=NN5CCN(C)CC5)c(O)c4c3C2=O)NC(=O)/C(C)=C\C=C\[C@H](C)[C@H](O)[C@@H](C)[C@@H](O)[C@@H](C)[C@H](OC(C)=O)[C@@H]1C | inactive
2 | CN1CCC(NC(=O)CSc2nc3ccccc3c(=O)[nH]2)CC1 | inactive
3 | O=C(CSc1nc2ccccc2c(=O)[nH]1)NCc1ccc(Cl)cc1 | inactive
4 | COc1ccc(NC(=O)CSc2nc3ccccc3c(=O)[nH]2)cc1 | inactive
5 | CCCc1cc(C(N)=S)ccn1 | inactive
6 | O=C(CSc1nc2c(c(=O)[nH]1)CCCC2)NC1CCCCC1 | inactive
7 | O=C(CSc1ccccn1)NC1CCCCC1 | inactive
8 | CC1CCN(C(=O)C2CCN(c3nnc(-n4cccc4)s3)CC2)CC1 | inactive
9 | Cc1ccc(NC(=O)COC(=O)CCc2c[nH]c3ccccc23)cc1[N+](=O)[O-] | inactive
10 | COC(=O)c1ccc(CNc2c(N3CCCC3)c(=O)c2=O)cc1 | inactive
11 | O=c1[nH]c(SCc2ccccc2Cl)nc2c1CCCC2 | inactive
12 | O=C(CSc1nccc(=O)[nH]1)NC1CCCCC1 | inactive
